Compound activity (PubChem BioAssay)
FLuc inh = inhibitors of firefly (Photinus pyralis) luciferase | purified P. pyralis luciferase, luminescence, biochemical | Potency, µM (doses to about 115 µM), usual class: inhibitors | 76,000 tested, 2.5% active | AID 1347043; note: nearly all actives have a fitted effect of over 65% in size
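Inhibitors were tested against purified firefly luciferase in a biochemical, low-substrate format (both substrates at 10uM) and luminescence measured with a CCD imager.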
3T3 cytotox = kills NIH 3T3 cells. NIH 3T3 viability, CellTiter-Glo ATP luminescence, 48-72 h. Potency, µM (top dose mostly 96.7 µM), actives largely listed as inhibitors. 94,000 tested, 4.3% active. AID 1345082; note: nearly all actives have a fitted effect of over 55% in size
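Viability of NIH 3T3 cells after 48 or 72 hr compound treatment at 37 °C was assessed by CellTiter-Glo, with luminescence imaged following a 10 min room-temperature step.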
HEK cytotox = cytotoxic compounds in HEK 293 cells. HEK 293 viability, ATP luminescence (CellTiter-Glo), 48-72 h. Potency, µM (top dose mostly 115 µM), hits mostly inhibitors. 94,000 tested, 6.6% active; note: nearly all actives have a fitted effect of over 60% in size
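Cells seeded first (HEK 293, 250 cells/well), then compound added by pintool. Incubation ran 48 or 72 hr at 37 degree Celsius. CellTiter-Glo was added and luminescence imaged after 10 min at room temperature.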
hNpr1 antagonist = human Npr1 receptor antagonism; Potency, µM (highest dose often 46.3 µM), usual class: inhibitors; HEK293 hNpr1 GloSensor cGMP, ANP-stimulated luminescence; 76,000 tested, 1.6% active; P16066; AID 1347048; calls by dose curve; note: nearly all actives have a fitted effect of over 60% in size
Target sequence (P16066 whole entry, looked up): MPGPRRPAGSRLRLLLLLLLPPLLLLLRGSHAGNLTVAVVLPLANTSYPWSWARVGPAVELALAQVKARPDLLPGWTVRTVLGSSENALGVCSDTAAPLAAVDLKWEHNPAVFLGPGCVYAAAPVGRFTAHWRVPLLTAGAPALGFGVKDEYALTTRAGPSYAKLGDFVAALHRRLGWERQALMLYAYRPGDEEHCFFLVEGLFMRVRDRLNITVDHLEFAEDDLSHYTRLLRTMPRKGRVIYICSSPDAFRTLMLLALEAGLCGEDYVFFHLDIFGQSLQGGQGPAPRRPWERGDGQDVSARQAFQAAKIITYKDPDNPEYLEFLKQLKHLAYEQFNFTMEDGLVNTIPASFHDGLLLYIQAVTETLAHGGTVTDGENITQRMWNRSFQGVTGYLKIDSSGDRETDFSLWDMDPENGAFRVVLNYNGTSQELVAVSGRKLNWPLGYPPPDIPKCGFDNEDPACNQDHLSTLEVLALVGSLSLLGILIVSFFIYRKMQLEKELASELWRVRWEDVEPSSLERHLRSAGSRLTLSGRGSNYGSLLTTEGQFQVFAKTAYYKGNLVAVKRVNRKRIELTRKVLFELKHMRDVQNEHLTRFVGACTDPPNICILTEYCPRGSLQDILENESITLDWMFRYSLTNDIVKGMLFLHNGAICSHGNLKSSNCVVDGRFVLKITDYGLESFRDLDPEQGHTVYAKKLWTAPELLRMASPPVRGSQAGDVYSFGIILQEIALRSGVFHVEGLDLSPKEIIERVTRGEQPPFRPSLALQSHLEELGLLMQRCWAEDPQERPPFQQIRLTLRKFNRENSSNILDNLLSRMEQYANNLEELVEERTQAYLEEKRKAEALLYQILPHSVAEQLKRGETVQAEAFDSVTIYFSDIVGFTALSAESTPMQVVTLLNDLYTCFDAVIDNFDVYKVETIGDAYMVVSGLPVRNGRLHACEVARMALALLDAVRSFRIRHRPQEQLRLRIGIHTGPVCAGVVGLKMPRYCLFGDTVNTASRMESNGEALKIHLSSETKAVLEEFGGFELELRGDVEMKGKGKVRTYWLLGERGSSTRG
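Compound pre-incubated 30 min at room temperature on GloSensor-loaded HEK293 cells stably carrying hNpr1 and the pGS-40F cGMP biosensor. Stimulation uses hNppA at 0.1 nM final; luminescence is taken at baseline and 20 min post-agonist.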
Large screens that a line does not name were inactive. Sampled rows, rich in hits. Any-hit rate of the full collection: about 11%. Unless noted, calls come from the whole dose curve; as a rule, active = well fitted curve in the direction sought with a large enough effect; inconclusive = small, poorly fitted or top-dose-only effect, or another doubt; inactive = no such curve, though single readings can be large; an effect the other way counts as inactive or inconclusive.

Cc1cc(C)cc(C(=O)N2CCCN(c3cc(-c4ccc(Cl)cc4)[nH]n3)CC2)c1	3T3 cytotox inconclusive, HEK cytotox 44.7µM
CC(C(=O)NCCc1ccccc1)N1C(=O)COc2ccc(C(=O)COc3ccc(Cl)cc3)cc21 (stereo not given)	3T3 cytotox inconclusive, HEK cytotox 44.7µM
C[C@@H]1CCC[C@H](C)N1CC(=O)N1CCn2nc(Cc3ccccc3)cc2C1	none
COc1ncc(CN2CCc3c(n(Cc4cccnc4)n(-c4ccccc4)c3=O)C2)cn1	3T3 cytotox inconclusive
CCOC(=O)CCNC(=O)N1[C@@H]2CC[C@H]1CC(NC(=O)c1ccc(F)cc1)C2 (stereo not given in full)	none
CCCc1nnc(C[C@@H]2C[C@@H](C(C)C)[C@H](CN3CCN(c4ncccn4)CC3)C=C2C)o1	3T3 cytotox inconclusive, HEK cytotox 39.8µM
Cc1nn(-c2ccc(C(C)(C)C)cc2)c(C)c1[C@@H]1C=C[C@@H](NC(=O)CC(C)(C)CC(=O)O)C1	FLuc inh inconclusive, 3T3 cytotox inconclusive
O=C(NC1CCCN(c2cc(-c3ccc(F)cc3)[nH]n2)C1)c1ccc(C(F)(F)F)cc1 (stereo not given)	HEK cytotox inconclusive
CN1CCCC2(C1)CN(Cc1cccnc1)c1ccc(C(=O)Nc3ccccc3)cc12 (stereo not given)	3T3 cytotox 89.1µM, HEK cytotox inconclusive
c1ccc2ncc(CN3CC[C@H](c4nc5ccccc5[nH]4)C3)cc2c1	3T3 cytotox inconclusive, HEK cytotox 71µM
CCCc1ncncc1C(=O)NC1CC(c2nnc(CO)n2C2CC2)C1 (stereo not given)	none
O=C(Nc1ccc2c(c1)OCO2)C1CCc2sc(C(=O)N3CCCC3)cc2C1 (stereo not given)	FLuc inh inconclusive, 3T3 cytotox 22.4µM, HEK cytotox 31.6µM, hNpr1 antagonist inconclusive
Cc1nn2c(c1-c1ccccc1C(C)C)N(C(=O)c1ccn(C)n1)CCC2	3T3 cytotox inconclusive
COc1cccc(N2C(=O)NC(=NC3CCCC3)C23CCN(CC2CCCCC2)C3)c1 (stereo not given)	3T3 cytotox 31.6µM, HEK cytotox inconclusive (no result: FLuc inh, hNpr1 antagonist)
COCCCNc1ncnc2c1CN(c1cccc(C)c1)C(=O)CN2C	none (no result: FLuc inh, hNpr1 antagonist)
Cc1noc(C)c1-c1cnc(Nc2cccc(C(F)(F)F)c2)c2c1CCO2	FLuc inh inconclusive, 3T3 cytotox inconclusive, HEK cytotox 63.1µM
CC1=NS(=O)(=O)N(C)C=C1C(=O)OCc1nc(-c2ccccc2Cl)no1	HEK cytotox inconclusive
CCOC(=O)C1=C(C)N=C2SC=C(CC(=O)N3CCC(C)CC3)N2C1c1ccccc1F (stereo not given)	3T3 cytotox inconclusive, HEK cytotox 40µM
O=C1NC(=NC2CCCC2)C2(CCCN(CC3CCCCC3)C2)N1c1cc(F)cc(F)c1 (stereo not given)	3T3 cytotox 28.2µM, HEK cytotox 35.5µM (no result: FLuc inh, hNpr1 antagonist)
CN1c2cc(C(=O)N3CCN(c4ccc(Cl)cc4)CC3)ccc2C(=O)N2CCCCC21 (stereo not given)	HEK cytotox inconclusive, hNpr1 antagonist inconclusive
O=C1c2cnc(-c3cncnc3)nc2OCCN1c1cccc(C(F)(F)F)c1	3T3 cytotox 40µM
CCOC(=O)C1CC1CN1CCC2(CC1)Cc1ccccc1CNC2=O (stereo not given)	none (no result: FLuc inh, hNpr1 antagonist)
Clc1ccccc1CN1CC[C@H](c2nnc(-c3ccccc3)o2)C1	none
CC1(COCC2CC2)COc2ccc(C(=O)Nc3ccccc3)cc2N1 (stereo not given)	FLuc inh 22µM, 3T3 cytotox inconclusive, HEK cytotox inconclusive
O=C(NC1Cc2ccccc2C1)c1ccc2nnc(C3CCOCC3)n2c1	none (no result: FLuc inh, hNpr1 antagonist)
CNC(=O)[C@H]1C[C@]2(CCCCN(CCO)C2=O)N(C(=O)NCc2ccccc2)[C@H]1c1ccccc1	3T3 cytotox inconclusive (no result: FLuc inh, hNpr1 antagonist)
CNC(=O)c1cc(C2CC2)nc2c1c(C1CCCN1C(=O)c1ccc(F)cc1)nn2C (stereo not given)	none (no result: FLuc inh, hNpr1 antagonist)
COc1ccc2c(c1)C(COCc1ccc(C(=O)O)cc1)=CC(C)(C)O2	3T3 cytotox inconclusive (no result: FLuc inh, hNpr1 antagonist)
O=C(NCc1ccc(F)cc1)c1ccc2nnc(-c3cc(C(F)(F)F)cc(C(F)(F)F)c3)n2c1	3T3 cytotox 35µM, HEK cytotox inconclusive (no result: FLuc inh, hNpr1 antagonist)
Cc1cccc(NC(=O)Cn2c(-c3cnccn3)nc(C)c(CCO)c2=O)c1C	none
Cc1ccc(Cc2ccccc2C(=O)N2CCOC(C(F)(F)F)C2)cc1 (stereo not given)	HEK cytotox inconclusive
Cc1ccc(C(=O)NC2CCN(c3nccc(Nc4ccccc4F)n3)CC2)cc1	3T3 cytotox inconclusive, HEK cytotox 22µM (no result: FLuc inh, hNpr1 antagonist)
CCCN(CC1CC1)C(=O)c1c(OCC2CC2)cc(=O)n2c1CCCCC2	3T3 cytotox inconclusive, HEK cytotox inconclusive
O=C(c1ccc(Cl)cc1)N1CCN(c2nccc(Nc3ccccc3Cl)n2)CC1	3T3 cytotox inconclusive, HEK cytotox 22µM (no result: FLuc inh, hNpr1 antagonist)
O=C1NC2(CCN(CC3CCCCC3)CC2)COc2ccccc21	3T3 cytotox 79µM, HEK cytotox 35µM
Cc1nc2cccnc2n1CC1CCCN(C(=O)Nc2cccc(C(F)(F)F)c2)C1 (stereo not given)	3T3 cytotox inconclusive, HEK cytotox inconclusive
O=C(c1ccc(Cl)s1)N1CCC2(CC1)CN(c1ccncn1)CC2CO (stereo not given)	3T3 cytotox inconclusive, HEK cytotox 50.1µM, hNpr1 antagonist inconclusive
O=C1COc2ccc(-c3ccncc3)nc2CN1Cc1ccccc1	3T3 cytotox inconclusive, HEK cytotox inconclusive
O=C(NCCN1CCOCC1)c1ccc(-c2ccc(N3CCCCCC3)nc2)cc1	FLuc inh inconclusive, 3T3 cytotox 35µM, HEK cytotox 35µM
CC(C)C(=O)N1CCCC(c2noc(COc3ccccc3F)n2)C1 (stereo not given)	FLuc inh 39.8µM, HEK cytotox inconclusive
COc1cc(-c2ccc(C(F)(F)F)cn2)cc2c1OCCNC2	3T3 cytotox inconclusive
COCc1ccc2c(c1)c(OC(C)(C)C(=O)NCCCn1ccnc1)nn2Cc1ccccc1	3T3 cytotox 22.4µM
Cc1ccc(C(=O)N2CCCN(c3cc(-c4ccc(Cl)cc4)[nH]n3)CC2)cn1	HEK cytotox inconclusive, hNpr1 antagonist inconclusive
O=C(NC1CCN(c2nccc(Nc3ccccc3F)n2)CC1)c1cccc(Cl)c1	3T3 cytotox 32µM, HEK cytotox inconclusive (no result: FLuc inh, hNpr1 antagonist)
OC(c1nc(Nc2ccc(N3CCOCC3)cc2)n[nH]1)C1CC1 (stereo not given)	3T3 cytotox inconclusive, HEK cytotox inconclusive
CCOc1ccc(-c2cc3c(=O)n(CCNC(=O)c4ccccc4OC)ccn3n2)cc1	FLuc inh 15.8µM, HEK cytotox inconclusive
Cc1ccc(CNC(=O)c2c(C)sc3ccn(CC(C)C)c(=O)c23)o1	HEK cytotox inconclusive
O=C(NCCN1CCCCC1)c1ccc(-c2nnc3ccc(NC(=O)C4CCC4)cn23)cc1	none
Cc1cc(CN2CCOc3c(O)cc(-c4ccccc4C)cc3C2)on1	3T3 cytotox inconclusive, HEK cytotox inconclusive
Cc1nn2c(c1-c1cccnc1N1CCOCC1)N(CCCc1ccccc1)CCC2	3T3 cytotox inconclusive, HEK cytotox 50µM, hNpr1 antagonist inconclusive
O=C(c1cccc(Cl)c1)N1CCCC2(CN[S+](=O)([O-])c3cccnc3N2)C1 (stereo not given)	none (no result: FLuc inh, hNpr1 antagonist)
O=C(c1ccccc1F)N1CCCC2(C1)C(=NC1CCCCC1)NC(=O)N2c1cccnc1 (stereo not given)	none
